# Pf growth 48h = Primary qHTS for delayed death inhibitors of the malarial parasite plastid, 48 hour incubation | P. falciparum luciferase growth in erythrocytes, 48 h | Potency, µM (series often up to 28.7 µM), without a hit: at the highest dose activity change, negative = inhibition, actives largely listed as inhibitors | 310,000 tested, 5.9% active
#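 Luminescence readout; reporter = integrated firefly luciferase in P. falciparum. RBC culture at 2% hematocrit, 0.1% parasitemia final, 37 C/5% CO2; decreased signal taken as growth inhibition.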
# HCV inhibitor = qHTS Assay for Inhibitors of Hepatitis C Virus (HCV). 340,000 tested, 3.4% active. Huh7.5.1 HCVcc-Cre infection, luciferase reporter, 44 h. Potency, µM (titrated, usually from 41.8 µM), inactives show top-dose activity change, negative = inhibition, most hits filed as inhibitors
#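 After 44 h co-culture of compound, cells and HCVcc-Cre (~0.5 moi), substrate is added for 15 min at room temperature and luciferase measured over 15 sec. Cells were seeded at 1,000/well and pre-cultured 4 h.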
# AmpC inh detg = qHTS Inhibitors of AmpC Beta-Lactamase (assay with detergent). AmpC hydrolysis of nitrocefin, absorbance 480 nm, 0.01% Triton. Potency, µM (highest dose often 114 µM), inactives show top-dose activity change, negative = inhibition, hits mostly inhibitors. 370,000 tested, 0.041% active;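 note: 0% = no-compound wells and -100% = no-enzyme wells; nearly all actives have a fitted effect of over 25% in size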
# Target sequence (P00811 whole entry, looked up): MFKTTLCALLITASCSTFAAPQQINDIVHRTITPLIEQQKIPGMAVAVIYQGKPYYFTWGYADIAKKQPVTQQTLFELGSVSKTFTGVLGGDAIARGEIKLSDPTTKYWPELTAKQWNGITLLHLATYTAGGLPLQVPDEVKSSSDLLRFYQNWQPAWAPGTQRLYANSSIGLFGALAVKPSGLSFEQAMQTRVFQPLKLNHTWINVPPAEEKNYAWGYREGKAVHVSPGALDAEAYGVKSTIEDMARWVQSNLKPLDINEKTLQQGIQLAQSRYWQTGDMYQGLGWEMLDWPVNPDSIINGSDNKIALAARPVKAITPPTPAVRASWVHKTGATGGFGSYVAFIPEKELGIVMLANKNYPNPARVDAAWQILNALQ
#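 AmpC (5.3 nM in the dispensed reagent) in 20 mM phosphate pH 7.0 with 0.01% (detergent screen) or 0.0001% Triton X-100 was preincubated with compounds for 15 min at room temperature. Nitrocefin was then added from an 800 uM solution, and hydrolysis was followed at 480 nm.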
# AmpC no deterg = qHTS Inhibitors of AmpC Beta-Lactamase (assay without detergent); AmpC nitrocefin hydrolysis, absorbance 480 nm, 0.0001% Triton; P00811; Potency, µM (series often up to 57.1 µM), for the others: at the top dose activity change, negative = inhibition, usual class: inhibitors; AID 485341, 2010; 330,000 tested, 0.52% active;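 note: plate controls were no compound for no effect and no enzyme for full effect; nearly all actives have a fitted effect of over 20% in size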
#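 AmpC (5.3 nM in the dispensed reagent) in 20 mM phosphate pH 7.0 with 0.01% (detergent screen) or 0.0001% Triton X-100 was preincubated with compounds for 15 min at room temperature. Nitrocefin was then added from an 800 uM solution, and hydrolysis was followed at 480 nm.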
# AMA1-RON2 inh = qHTS for Inhibitors of AMA1-RON; Towards Development of Antimalarial Drug Lead: Primary Screen | Plasmodium falciparum AMA1 (3D7) - RON2 peptide interaction | AlphaScreen AMA1-biotinylated RON2 peptide binding | Potency, µM (doses to about 58.2 µM), for the others: at the highest dose activity change, negative = inhibition, actives largely listed as inhibitors | 360,000 tested, 0.2% active;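 note: 0% = vehicle wells and -100% = peptide control; nearly all actives have a fitted effect of over 45% in size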
#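 AMA1 (3D7) with his tag at 25 nM final met compounds first, then biotinylated RON2 peptide at 25 nM; detection used donor plus acceptor beads, 10 µg/mL apiece, read by AlphaScreen after 30 min at room temperature.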
# Pf growth 96h = Primary qHTS for delayed death inhibitors of the malarial parasite plastid, 96 hour incubation; P. falciparum luciferase reporter growth, 96 h; 320,000 tested, 6.9% active; Potency, µM (series often up to 28.7 µM), without a hit: at the top dose activity change, negative = inhibition, usual class: inhibitors; AID 504834, 2011
#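 Plates of compound plus infected erythrocytes (2% hematocrit, 0.05% parasitemia final) incubate 96 hours, 37 C, 5% CO2. Detection reagent added; reduced luminescence from the parasites' luciferase reporter flags inhibition.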
# The depositor's hits bear a star; ? = inconclusive; nt = no result shown; [ ] = dose if it differs, or a comment. Most compounds without a hit are left out; they make up all but 11% or so of the library. Calls come from the whole dose curve; as a rule, active = well fitted curve in the direction sought with a large enough effect; inconclusive = small, poorly fitted or top-dose-only effect, or another doubt; inactive = no such curve, though single readings can be large; an effect the other way counts as inactive or inconclusive. Unless noted, % is set by controls: 0 for no effect and ±100 for the full control effect; potency is the fitted concentration of half-maximal effect.
SMILES,Pf growth 48h,HCV inhibitor,AmpC inh detg,AmpC no deterg,AMA1-RON2 inh,Pf growth 96h
COc1ccc(/C=N/NC(=O)c2cc(-c3ccccc3OC)nc3ccccc23)cc1COC(C)=O,12µM*,11%,0%,54%,-18%,1.9µM*
CCCNC(=O)Cn1ncc2c3ccccc3n(CCC)c2c1=O,nt,nt,0%,nt,nt,nt
CCN(CC)CCNC(=O)c1ccc(NC(=O)c2cccc(S(=O)(=O)N3c4ccccc4CC3C)c2)cc1 (centres undefined),16%,11µM*,3%,-32%,85%,-25%
Cc1cc(C)cc(-n2c(SCC(N)=O)nc3c([nH]c4ccccc43)c2=O)c1,nt,nt,-1%,nt,nt,nt
CCOc1ccc(CCNc2ccc3nnc(-c4ccccc4)n3n2)cc1OCC,?,?,?,0%,-1%,4.7µM*
Cc1ccc2sc(N(CCCN(C)C)C(=O)c3ccc(S(=O)(=O)N4CCCCCC4)cc3)nc2c1C,?,14µM*,?,169%,-29%,?
COc1ccc(Br)cc1C(=O)Nc1ccc(O)cc1,22%,4µM*,?,-17%,2%,nt
Cc1cccc2cccnc12,20%,14%,-5%,-6%,4%,-10%
CCN1CCC(N(Cc2ccc(F)cc2)C(=O)Nc2cc(Cl)ccc2C(=O)OC)CC1,nt,nt,13%,nt,nt,nt
CCCCC(CC)CNCC(O)c1ccccc1 (centres undefined),?,1%,?,-15%,-3%,?
O=C(CSc1nc2[nH]ncc2c(=O)n1-c1ccccc1)c1ccc2c(c1)OCCO2,?,?,?,1%,24%,nt
Cc1nonc1NC(=O)OCCN1CCOC1=O,?,7%,3%,-8%,0%,6.6µM*
Cc1cc(C(=O)N/N=C\c2cc(C(C)(C)C)ccc2O)n[nH]1,12µM*,?,-1%,-22%,102%,2%
CC(C)Cc1nn2c(=O)cc(COC(=O)c3cccc(NC(=O)CCc4ccccc4)c3)nc2s1,nt,nt,16%,nt,nt,nt
CCN(CC)CCCNC(=O)c1ccc(N2CCCCC2)c(NS(=O)(=O)c2ccc(C)cc2)c1,?,-11%,-5%,146%,-3%,?
COc1ccccc1-c1cc(C(=O)N/N=C/c2ccoc2)c2ccccc2n1,9.3µM*,-16%,-1%,10%,17%,0%
COc1cccc(NC(=O)CN2C(=O)NC(Cc3c[nH]c4ccccc34)C2=O)c1 (centres undefined),nt,-16%,nt,-29%,6%,nt
COC(=O)c1cc2oc(C)cc2n1CC(=O)Nc1ccc(C(C)C)cc1,nt,nt,4%,nt,nt,nt
Cc1ccc(Cn2ccnc2SCC(=O)NCc2ccccc2)cc1,nt,nt,-1%,nt,nt,nt
CCOC(=O)c1c(NC(=O)CN2CCN(C(=O)c3ccco3)CC2)sc2c1CCCC2,3.7µM*,?,?,199%,3%,115%
Nc1nc(Nc2ccccc2)nc(C(F)(F)F)n1,40%,15%,-12%,-16%,-16%,7.4µM*
CCC1CN(C(=O)NCc2ccccc2)c2ccccc2O1 (centres undefined),-6%,?,0%,-15%,-2%,?
Cc1cc(Cl)c(S(=O)(=O)NCc2ccccc2)cc1OCC(N)=O,nt,18%,?,-9%,-2%,-28%
O=C(CCN1CCOCC1)Nc1cc(C(=O)Nc2ccc(Cl)cc2)ccc1N1CC2CC(C1)c1cccc(=O)n1C2 (centres undefined),12µM*,?,-3%,213%,-3%,?
COCC(=O)n1nc(-c2ccc(Cl)cc2)nc1NCc1ccc(F)cc1,nt,?,-8%,-21%,15%,2.9µM*
SMILES,Pf growth 48h,HCV inhibitor,AmpC inh detg,AmpC no deterg,AMA1-RON2 inh,Pf growth 96h
O=C(Cn1c(=O)n(-c2ccc(Cl)cc2)c(=O)c2c3c(sc21)CCC3)c1ccc(F)cc1,nt,nt,19%,nt,nt,nt
Cc1cc(C(=O)OC(C(=O)Nc2ccc(C)c(Cl)c2)c2ccccc2)c(C)o1 (centres undefined),10µM*,?,?,-37%,-8%,?
CSC(=S)NN=C(C)c1cccc(C)n1,nt,4µM*,nt,nt,-14%,nt
N#Cc1c(NC(=O)CSc2ncnc3sccc23)oc(-c2ccco2)c1-c1ccco1,nt,-28%,-8%,1.8µM*,5%,2.3µM*
N#C/C(=C/c1ccc(Sc2nc3ccccc3[nH]2)o1)c1ccccc1F,7%,11µM*,4%,-45%,2%,nt
c1ccc(Cc2cc[n+](Cc3ccccn3)cc2)cc1,4.1µM*,14%,5%,1%,11%,1µM*
CSc1ccc(CNC(=O)C2Cc3cc(S(=O)(=O)N4CCCCC4)ccc3N2C(C)=O)cc1 (centres undefined),-22%,?,-6%,84%,2%,15µM*
CCOc1cc(S(=O)(=O)NCCc2c(C)[nH]c3ccc(C)cc23)ccc1F,nt,nt,12%,nt,nt,nt
Cc1ccc(NC(=O)C(c2ccccc2)C2CCCC2)cc1 (centres undefined),-26%,-5%,-13%,?,28%,?
Nc1nc(Nc2ccc(Cl)cc2Cl)nc(C(F)(F)F)n1,88%,-20%,0%,-16%,16%,-26%
CCN(CC)CCNC(=O)c1ccc(NC(=O)/C=C/c2cc(OC)c(OC)c(OC)c2)cc1,5.2µM*,-25%,-15%,-18%[11.4 µM],10%,?
CCOc1ccc(N2C(N)=NC(N)=NC2(C)C)cc1,0.13µM*,3%,?,-13%,1%,10%
CC(=O)Oc1c(C)c(OC(C)=O)c2c(c1C(C)=O)OC1CC(=O)C(C(C)=O)=C(O)C21C (centres undefined),8.3µM*,10%,5%,32%,-1%,12µM*

# From PubChem
